Reference: PubChem BioAssay
“And” between values parts separate entries of the source, which are not always exact repeats. Equal values may be shown once.

Assay: sensitizers of A549 cells to miR-34 induction, primary screen, imaging, A549 dox-inducible miR-34, nuclei and caspase counts (AID 1347080); further: test concentration not given here
Conditions: A549 miR-34 inducible, Hoechst nuclei count, 48 h; measured here: total cells with miR-34 induction; stronger effect = lower value
For `COC1C(OC(C)=O)CC(=O)OC(C)CC=CC=CC(O)C(C)CC(CC=O)C1OC1OC(C)C(OC2C[C@@](C)(OC(=O)CC(C)C)C(O)C(C)O2)C(N(C)C)C1O` (stereo not given in full), the cell count was 9630. `CCN1CCCC1CNC(=O)c1c(O)c(Cl)cc(Cl)c1OC` (stereo not given) gave a cell count of 9680. `CC1COc2c(C3(N)CC3)c(F)cc3c(=O)c(C(=O)O)cn1c23` (stereo not given) showed a cell count of 9830. `CC1CC2C3CC(F)C4=CC(=O)C(Cl)=C[C@]4(C)[C@@]3(F)C(O)C[C@]2(C)[C@@]1(O)C(=O)CO` (stereo not given in full) showed a cell count of 6600. Work on `CC1CCC2C(C)C(OC(=O)CCC(=O)O)OC3O[C@@]4(C)CCC1[C@]32OO4` (stereo not given in full) yielded a cell count of 6760. Work on `COc1cc(CNC(=O)CCCCC=CC(C)C)ccc1O` yielded a cell count of 9660. In the case of `CC(C)(C)NC(=O)C1CCC2C3CCC4NC(=O)C=C[C@]4(C)C3CC[C@]12C` (stereo not given in full), the cell count is reported as 8850. In the case of `CCCCC(=O)N(Cc1ccc(-c2ccccc2-c2nn[nH]n2)cc1)C(C(=O)O)C(C)C` (stereo not given), the cell count is reported as 9560. In the case of `CC(=O)OC1CC2CCC3C(CC[C@@]4(C)C3CC([N+]3(C)CCCCC3)C4OC(C)=O)[C@@]2(C)CC1N1CCCCC1` (stereo not given in full), the cell count is reported as 9160. Work on `C[C@]12CCC3c4ccc(O)cc4CCC3C1CCC2O` (stereo not given in full) yielded a cell count of 6850. For `CN1CCc2cc(Cl)c(O)cc2C(c2ccccc2)C1` (stereo not given), the cell count was 8780. In the case of `CC1CC2C3CCC4=CC(=O)C=C[C@]4(C)[C@@]3(F)C(O)C[C@]2(C)C1C(=O)CO` (stereo not given in full), the cell count is reported as 6880. In the case of `COc1cccc2c1C(=O)c1c(O)c3c(c(O)c1C2=O)C[C@@](O)(C(=O)CO)CC3OC1CC(N)C(O)C(C)O1` (stereo not given in full), the cell count is reported as 1960 and 2320. Work on `OCC1OC(n2cnc3c(NC4CCCC4)nc(Cl)nc32)C(O)C1O` (stereo not given) yielded a cell count of 9520. For `CC=CC(=O)N(CC)c1ccccc1C`, the cell count was 9730. With `CC1=C(C(=O)O)N2C(=O)C(NC(=O)C(N)c3ccccc3)C2SC1` (stereo not given) the cell count was 8950. `CC(C)OC(=O)CCCC=CCC1C(O)CC(O)C1CCC(O)CCc1ccccc1` (stereo not given) gave a cell count of 9620. `OCC1OC(n2cnc3c(NC4CCCC4O)ncnc32)C(O)C1O` (stereo not given) gave a cell count of 9400. With `COc1cc(C=Cc2ccc(O)cc2)cc(OC)c1` the cell count was 6760. Compound `COc1ccc(CCCOc2cc(CCn3ccnc3)ccc2OC)cc1` has a cell count of 3260. Compound `NC(C(=O)NC1C(=O)N2C(C(=O)O)=C(Cl)CSC12)c1ccccc1` (stereo not given) has a cell count of 9470. Compound `C[C@]12C=CC(=O)C=C1CCC1C2C(O)C[C@@]2(C)C1CC[C@]2(O)C(=O)COC(=O)CCC(=O)O` (stereo not given in full) has a cell count of 7550. Compound `CC#C[C@]1(O)CCC2C3CCC4=CC(=O)CCC4=C3C(c3ccc(N(C)C)cc3)C[C@@]21C` (stereo not given in full) has a cell count of 5600. In the case of `COCc1c(C(C)C)nc(C(C)C)c(C=CC(O)CC(O)CC(=O)O)c1-c1ccc(F)cc1` (stereo not given), the cell count is reported as 1210. In the case of `COC(=O)C[C@](O)(CCCC(C)(C)O)C(=O)OC1C(OC)=C[C@]23CCCN2CCc2cc4c(cc2C13)OCO4` (stereo not given in full), the cell count is reported as 1590. `CCOC(=O)O[C@]1(C(=O)OCCl)CCC2C3CCC4=CC(=O)C=C[C@]4(C)C3C(O)C[C@@]21C` (stereo not given in full) showed a cell count of 6110. `Nc1ncnc2c1ncn2C1OC(CO)CC1O` (stereo not given) gave a cell count of 8910. For `C=C1C(=CC=C2CCC[C@@]3(C)C2CCC3C(C)C=CC(O)C2CC2)CC(O)CC1O` (stereo not given in full), the cell count was 9990. Compound `CC1CN(CCCn2c3ccccc3c3ccccc32)CC(C)N1` (stereo not given) has a cell count of 6730. `CC(C)(C)NC(=O)C1CC2CCCCC2CN1CC(O)C(Cc1ccccc1)NC(=O)C(CC(N)=O)NC(=O)c1ccc2ccccc2n1` (stereo not given) gave a cell count of 4860. Work on `O=C(OC1C(Oc2ccccc2COC(=O)C2(O)C=CCCC2=O)OC(CO)C(O)C1O)c1ccccc1` (stereo not given) yielded a cell count of 1640. `O=c1cnn(C2OC(CO)C(O)C2O)c(=O)[nH]1` (stereo not given) gave a cell count of 1880. For `O=C(OC1CC2CC3CC(C1)N2CC3=O)c1c[nH]c2ccccc12` (stereo not given), the cell count was 8970. Work on `COCC1=C(C(=O)OC(C)OC(=O)OC(C)C)N2C(=O)C(NC(=O)C(=NOC)c3csc(N)n3)C2SC1` (stereo not given) yielded a cell count of 9860. With `C=CC1=C(C(=O)O)N2C(=O)C(NC(=O)C(=NO)c3csc(N)n3)C2SC1` (stereo not given) the cell count was 9440. `CC(=O)[C@@]1(O)CCC2C3CC(C)C4=CC(=O)CC[C@]4(C)C3CC[C@@]21C` (stereo not given in full) gave a cell count of 7720. Compound `C=CCc1ccccc1OCC(O)CN[C@]1(C)CCC[C@H](C(C)(C)NC(=O)CBr)C1` (stereo not given in full) has a cell count of 70. Compound `CN(C)C1C(=O)C(C(=O)NCN2CCCC2)=C(O)[C@@]2(O)C(=O)C3=C(O)c4c(O)cccc4[C@@](C)(O)C3CC12` (stereo not given in full) has a cell count of 8500. With `C[C@]12CC(O)C3C(CCC4=CC(=O)CC[C@@]43C)C1CCC2C(=O)CO` (stereo not given in full) the cell count was 7080. `C#C[C@]1(O)CCC2C3CCC4=CC(=O)CCC4C3CC[C@@]21CC` (stereo not given in full) gave a cell count of 8490.
